Measured values published in ChEMBL document CHEMBL4513216, “Probing the Open Global Health Chemical Diversity Library for Multistage-Active Starting Points for Next-Generation Antimalarials” (ACS Infect Dis, 2020).
In all, about 69,000 compounds went through this assay and about 8,600 (12%) showed an effect of 50% or more. The list comes from a sample in which strong results are over-represented; it also holds similar structures and randomly drawn compounds.

test system: Plasmodium berghei; experiment: Screen against P. berghei liver stage (PbLuc), transformed with Luciferase, at 10uM; type: functional, HepG2; conditions: tested at 10 uM

SMILES | INHIBITION
Cc1cc(C)cc(C(=O)Nc2cccc(CN3CCCC3C(N)=O)c2)c1 (stereo unspecified) | 56%
c1cc(CNCc2ccnc(N3CCOCC3)c2)c2c(c1)OCCO2 | 9.48%
Cc1c(Cl)c(C(F)(F)F)nn1C(C)C(=O)NN1CCN(C)CC1 (stereo unspecified) | 35.7%
Cc1noc2ncc(C(=O)N3CCCC3c3ccsc3)cc12 (stereo unspecified) | -7.35%
COc1cc(Cl)ccc1C(=O)NCc1nncn1C | 52.3%
CCOc1ccc(Cl)c(C(=O)NCCS(N)(=O)=O)n1 | 35.3%
Cc1nn(C)c(Cl)c1C1CCCN1C(=O)CCNc1ncccn1 (stereo unspecified) | -35.7%
CC(C)NC(=O)C1CN(C(=O)COc2ccccc2)CC12CCOCC2 (stereo unspecified) | 24.1%
Cc1ccc(-c2ncc(CNc3cnccc3CO)s2)o1 | 11.1%
CCc1nccn1-c1cncc(C2CCN(C(=O)COC)CC2)n1 | -22.6%
CC(C)[C@H](CO)Nc1nccc(-c2c[nH]nc2-c2ccncc2)n1 | -31.5%
Cn1cc(CN2CCc3c(nc(-c4ccccn4)[nH]c3=O)C2)cn1 | 26.7%
CC(=O)NCc1ccc(C(=O)N2CCCC2c2cnn(C)c2)s1 (stereo unspecified) | -25.9%
O=C1NCC[C@]12CN(Cc1nccs1)C[C@H]2c1ccccc1 | 45.8%
CC(C)(NCCOc1ccc(CC#N)cc1)c1nccs1 | -6.34%
CCN1CCn2cc(CNC(=O)c3cnn(C)c3)nc2C1 | -18.4%
Cc1ccc(C(=O)Nc2cc(C(N)=O)ccc2N2CCCCC2)cc1F | 69.3%
CNC(=O)[C@H]1C[C@@H]2CCN(Cc3ccc4c(c3)OCO4)C[C@@H]2O1 | -9.18%
CC(=O)N1CCC2(CCN(C(=O)c3cccc(C(F)(F)F)c3)CC2)C1 | 63.7%
c1cc(CNc2cnc(C3CCCN3)cn2)ccn1 (stereo unspecified) | 3.03%
CCn1ncc2c1C(COC)N(C(=O)Cc1cccs1)CC2 (stereo unspecified) | 25.8%
COc1ccc(-c2cccc3c2OC(CN)C3)cc1F (stereo unspecified) | 47.1%

SMILES | INHIBITION
CN1CCN(C2CCOCC2)CC12CCC(=O)N(CC1CC1)CC2 (stereo unspecified) | 5.46%
COC(=O)c1cccn1C1CCN(C(=O)c2cc(F)ccc2C)CC1 | 8.64%
CCCn1nccc1C(=O)Nc1nc(C)c(C)s1 | -9.44%
Cc1cccc(CN2C(=O)CC[C@@H]3[C@H]2CCN3Cc2ccc(F)cc2)n1 | 69.5%
CNc1cc(C2CCCN2C(=O)CCc2ccccc2F)ccn1 (stereo unspecified) | 22%
Cc1ccc(C(NC(=O)C2CCC(O)CC2)c2cccnc2)cc1C (stereo unspecified) | 7.84%
Fc1ccc(-c2cnc(CN3CCOC(Cn4cccn4)C3)o2)cc1 (stereo unspecified) | -21.8%
Cn1nccc1-c1ccc2nc(C3CCN(CC4CC4)CC3)nn2c1 | 38.2%
O=C(C1CCC2(CCN(c3nncs3)CC2)C1)N1CCCC1 (stereo unspecified) | -16.9%
COc1ccccc1C(C)NC(=O)N1CCC(n2cncn2)CC1 (stereo unspecified) | 11.2%
O=C(Nc1ccccc1)[C@H]1C[C@H]2CN(C(=O)Nc3ccccc3)C[C@@H]1O2 | 7.31%
Cc1cccc(CN2CCCC2c2cccc(CCC(=O)O)n2)c1 (stereo unspecified) | 51.5%
CCc1cc(NC2CCS(=O)(=O)CC2)nc(N2CCCCC2)n1 | 23.3%
CC(C)Nc1nc2c(s1)C(=O)CN(C(=O)NCCc1ccccc1)C2 | -7.79%
O=C1COC2(CCN(c3ccccn3)CC2)CN1Cc1ccccn1 | 16.6%
O=C(c1cnccn1)N1CCO[C@H]2[C@H](OCc3cccnc3)CC[C@@H]21 | 7.31%
CCNc1ncc(C(=O)NCC2OCCc3ccccc32)cn1 (stereo unspecified) | 41.5%
COc1c(C2CCCN2C(=O)c2c[nH]c3ncccc23)c(C)nn1C (stereo unspecified) | 44.3%
O=C(CSc1ccncc1)NC1CC(=O)N(CCc2ccccc2)C1 (stereo unspecified) | -15.9%
c1ccc(OCC2CC2)c(CNC2CCc3ncnn3C2)c1 (stereo unspecified) | 8.383%
COc1ccc(OC)c(CCNC(=O)CCC2CCCO2)c1 (stereo unspecified) | 38.3%
c1ccc2c(c1)CC(N1CCCN(Cc3cccc4nonc34)CC1)C2 | 49%

SMILES | INHIBITION
CCc1c(C(=O)N2CCNC(=O)C2)cnn1C(C)(C)C | 3.73%
COC[C@H]1CC[C@@H]2[C@@H](CCN2Cc2ccco2)O1 | -6.39%
COc1cc(N2CCC(c3nccn3Cc3ccccn3)CC2)ncn1 | 8.97%
CCn1c(N)nc2cc(C(=O)NCc3cccc(C)c3C)cnc21 | -25.7%
Cc1cc(=O)[nH]c(=O)n1COCc1ccccc1 | 13.6%
O=C(c1ccc2occc2c1)N1CCC(C(=O)O)(n2cccn2)CC1 | 60%
CN1CCN(Cc2cccnc2)C2(CCN(C3CCOCC3)C2)C1=O (stereo unspecified) | -33.9%
O=C(c1cnccn1)N1CCCC(Cc2ccccn2)C1 (stereo unspecified) | 31.8%
N#Cc1ccccc1N1CCCN(CC(=O)Nc2ccc(Cl)cn2)CC1 | 37.7%
COc1cc(OC)cc(N2CCC(NC(=O)c3ccc[nH]3)CC2)c1 | 50.5%
Cc1ccccc1C(=O)N1CC[C@@H]2CN(c3ncccn3)CCO[C@@H]2C1 | 47.4%
CC(=O)N1CCCC2(CN(Cc3ccc(F)cc3)CCO2)C1 (stereo unspecified) | -0.813%
O=S(=O)(N1CCOCC1)N1CCCC1Cn1cccn1 (stereo unspecified) | -5.71%
Cc1ccc(N2CCc3ncnc(N(C)C)c3CC2)nn1 | 8.6%
CCn1ccnc1CN1CCN(C(C)C(=O)N2CCCCCC2)CC1 (stereo unspecified) | 30.6%
CN(C)C(=O)CO[C@H]1CN(Cc2ccc3c(c2)OCO3)[C@@H]2COC[C@H]12 | 47.4%
Cc1cnc(CNS(=O)(=O)CCC2CCCO2)o1 (stereo unspecified) | 57.7%
c1cnn(CC2CCCN2c2ncnc3sccc23)c1 (stereo unspecified) | 79.7%
Cn1ccc(C(=O)N2CCC(Cc3cccc4ncccc34)C2)n1 (stereo unspecified) | 23.4%
O=C(NC1CCCC1)N1CC[C@H]2[C@H]1CCN2c1nncs1 | 26%
Cc1cc(C)c(C(=O)N2CCOCC2c2c(C)nn(C)c2C)o1 (stereo unspecified) | -79.1%
CCc1ncncc1C(=O)N1CCN(Cc2cscn2)CC1 | 15.5%

SMILES | INHIBITION
COC(=O)CN(C(=O)C(C)c1c(F)cccc1F)c1cccc(C)n1 (stereo unspecified) | 76%
O=C(NC1CC1)c1nc(COc2ccc3c(c2)OCO3)no1 | 35.1%
Cc1cc(NC(=O)CN(CC(C)O)c2ccccc2)on1 (stereo unspecified) | 51.3%
CCOc1nnc(CN2CCCC(c3nc4ccccc4[nH]3)C2)s1 (stereo unspecified) | 22.8%
CS(=O)(=O)NC1CCCN(C(=O)Nc2ccccc2Cn2cccn2)C1 (stereo unspecified) | 20.9%
Cc1cc(C)cc(OCn2ccc(C(=O)O)n2)c1 | 39.1%
COC(=O)CC(NC(=O)c1cccc(N2CCCC2=O)c1)c1cccs1 (stereo unspecified) | 62.8%
CC(C)c1noc(C(C)N2CCN(Cc3noc(C(C)(C)C)n3)CC2)n1 (stereo unspecified) | -35.7%
O=C(COCCOc1ccccc1)NC1CCN(C(=O)C2CC2)CC1 | 29.9%
O=C1NC2(Cc3ccccc31)CN(CC1CCOCC1)C2 | 35%
CC(=O)N1CCC(Cc2cnc(-n3ccnc3)cn2)CC1 | 17.1%
CCCC(=O)N1CCC(Nc2nc(O)cc(-c3ccsc3)n2)CC1 | 10.7%
NCC1Cc2cc(Oc3cc(F)c(CN4CCCC4)c(F)c3)ccc2O1 (stereo unspecified) | 74%
CC(c1ccncc1)N(C)C(=O)NCCOc1ccc(C#N)cc1 (stereo unspecified) | 34.7%
O=C1COC2(CCN(Cc3ccoc3)CC2)CN1CCn1cccn1 | 0.804%
Cc1cccc(CN2CC[C@H]3[C@H]2CCN3Cc2cnn(C)c2)n1 | 51.6%
Cc1nn(C)c2c(N3CCN(C(=O)C4CCCCC4)CC3)ncnc12 | 44.1%
CNS(=O)(=O)c1cccc(C(C)NCc2ccccc2)c1 (stereo unspecified) | 11.8%
Cc1cc(CN2C[C@@H]3COC[C@@H](C(=O)N4CCCCO4)[C@@H]3C2)oc1C | 33.4%
CC(=O)N1CCC(C)(c2cc(C(=O)NCC(C)(C)C)nc(C)n2)CC1 | 37.9%
N#Cc1ccc(CN2CCCC3(Cc4ccccc4CNC3=O)C2)cc1 (stereo unspecified) | 43.3%
Cc1ccccc1CNC(=O)N1C[C@@H]2C[C@H](C(=O)N3CCCC3)[C@H](C1)O2 | -16.9%

SMILES | INHIBITION
CC(C)CNC(=O)C1=NOC2(CCN(Cc3cccc(C#N)c3)C2)C1 (stereo unspecified) | 20.6%
CC(C)NC(=O)CC(C)NCc1ccc(F)cc1Cl (stereo unspecified) | 53.6%
Cc1cccc(CN2CC[C@@H]3[C@@H]2CCN3Cc2cccs2)n1 | 33.1%
COc1ccccc1NC(=O)NC1(c2noc(CN(C)C)n2)CCCC1 | 48.1%
Cc1nc(CN2CCN(c3ncnc4ccccc34)CC2)no1 | 94.1%
COc1ccccc1OCC(=O)NCC(C)(O)c1ccccc1 (stereo unspecified) | 9.79%
Fc1ccccc1CN(CCCn1ccnc1)CC1CCOC1 (stereo unspecified) | 1.62%
Cc1n[nH]c(C)c1NC(=O)NCc1ccccn1 | 8.59%
O=C([C@@H]1COC[C@H]2CN(c3ccncn3)C[C@H]21)N1CCCC1 | -10.3%
COCC1CC2(CCN(C(=O)c3ccc(C)nc3)CC2)CO1 (stereo unspecified) | -26.1%
CC(c1nnc(-c2cccs2)o1)N1CCn2c(nnc2C2CC2)C1 (stereo unspecified) | 51.5%
CN(C)c1cc(CNCc2cccc3c2OCCO3)ccn1 | 52.1%
c1ccc(OCc2noc3c2CN(c2ncccn2)CC3)nc1 | 24.6%
Cc1cc(NC(=O)CN2CCCC2c2c(C)nn(C)c2Cl)on1 (stereo unspecified) | -27.9%
CC(C)c1nnc(N2C[C@H]3CC[C@@H](C2)N(Cc2ccccc2)C3)s1 | 87.2%
Cc1cccc(S(=O)(=O)NCC(C)N2CCN(C)CC2)c1Cl (stereo unspecified) | -38.2%
COc1ccc(Cl)cc1NCC(=O)NCc1cccnc1OC | -12.2%
COc1ncc(C(=O)N2CCC3(CC2)C(=O)Nc2ccccc23)cn1 | 12%
